Measurements: paper PMC5540273 (PLoS ONE, 2017)

Tests used:
Conditions in all cases: concentration: 1 μM, replicates: in singlicate; n = 1
[1] = tested on: PKN1
[2] = tested on: PKN2
[3] = tested on: PLK1
[4] = tested on: PLK2
[5] = tested on: PLK3
[6] = tested on: PLK4
[7] = tested on: PRKCD
[8] = tested on: PRKCE
[9] = tested on: PRKCH
[10] = tested on: PRKCI
[11] = tested on: PRKCQ
[12] = tested on: PRKD1
[13] = tested on: PRKD2
[14] = tested on: PRKD3
[15] = tested on: PRKG1
[16] = tested on: PRKG2
[17] = tested on: T1, PRKR
T1 construct: gene EIF2AK2

[18] = tested on: PRKX
[19] = tested on: PRP4
[20] = tested on: T2, PYK2
T2 construct: gene PTK2B
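Further: KINOMEscan kinase panel screen.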

| SMILES | %Inh [1] | %Inh [2] | %Inh [3] | %Inh [4] | %Inh [5] | %Inh [6] | %Inh [7] | %Inh [8] | %Inh [9] | %Inh [10] | %Inh [11] | %Inh [12] | %Inh [13] | %Inh [14] | %Inh [15] | %Inh [16] | %Inh [17] | %Inh [18] | %Inh [19] | %Inh [20] |
| --- | --- | --- | --- | --- | --- | --- | --- | --- | --- | --- | --- | --- | --- | --- | --- | --- | --- | --- | --- | --- |
| COc1ccc(C2=C(Nc3cccc(C(=O)O)c3)C(=O)NC2=O)cc1 [SB-390765] | 18% | 7% | 21% | 48% | 21% | 2% | 5% | 25% | 4% | 47% | 12% | 0% | 0% | 0% | 0% | 0% | 11% | 0% | 0% | 17% |
| Cc1cc(NCC(c2ccccc2)c2ccccc2)nc(NCc2ccc(C(F)(F)F)cc2)n1 [GW497681] | 0% | 0% | 0% | 0% | 0% | 3% | 0% | 0% | 0% | 2% | 0% | 0% | 6% | 0% | 0% | 0% | 0% | 6% | 29% | 6% |
| Nc1ncnc2[nH]c(-c3ccccc3)nc12 [AH5015] | 0% | 0% | 2% | 16% | 0% | 99.9% | 0% | 14% | 18% | 0% | 0% | 0% | 0% | 9% | 6% | 0% | 0% | 0% | 30% | 0% |
| COc1ccccc1CNC(=O)c1cc(C(=O)c2ccccc2C)c[nH]1 [GSK364507] | 0% | 0% | 0% | 0% | 0% | 100% | 0% | 1% | 6% | 3% | 0% | 9% | 1% | 5% | 1% | 2% | 0% | 7% | 23% | 7% |
| COc1cc2ncnc(Nc3ccc4nc(-c5ccccc5)[nH]c4c3)c2cc1OC.Cl [GW282450] | 0% | 0% | 9% | 0% | 0% | 94.5% | 14% | 17% | 0% | 31% | 11% | 0% | 5% | 7% | 0% | 13% | 13% | 5% | 10% | 7% |
| CC(=O)Nc1nc2cnc(Nc3cc(NC(=O)c4cccc(CCC#N)c4)ccc3C)nc2s1 | 12% | 0% | 0% | 8% | 14% | 9% | 8% | 0% | 0% | 32% | 9% | 0% | 2% | 12% | 15% | 10% | 8% | 13% | 1% | 0% |
| CC(C)(C)c1ccc(C(=O)Nc2cn3cc(-c4cccnc4)ccc3n2)cc1 | 25% | 22% | 0% | 16% | 24% | 15% | 36% | 4% | 0% | 26% | 22% | 21% | 14% | 5% | 7% | 26% | 0% | 10% | 22% | 7% |
| Cc1cccc(-c2nc(Nc3cccc(C(N)=O)c3)c3ccccc3n2)n1 [GW876019] | 0% | 0% | 0% | 0% | 4% | 0% | 7% | 0% | 0% | 24% | 0% | 64% | 66% | 87% | 0% | 0% | 6% | 0% | 11% | 6% |
| COc1cccc(-c2cc(-c3c[nH]nc3-c3ccccn3)ccn2)c1 [GW680338] | 0% | 7% | 13% | 0% | 7% | 0% | 12% | 13% | 1% | 0% | 2% | 62% | 47% | 34% | 6% | 0% | 0% | 0% | 26% | 0% |
| NC(=O)c1nnc2ccccc2c1N | 1% | 38% | 28% | 8% | 10% | 19% | 0% | 15% | 0% | 28% | 3% | 0% | 53% | 0% | 0% | 14% | 0% | 1% | 0% | 12% |
| O=C(Nc1ccc2c(c1)OCO2)NC1CCN(c2ccnc(Nc3ccc(F)cc3)n2)C1 (stereo not drawn) [GSK1379724] | 4% | 0% | 0% | 0% | 0% | 0% | 0% | 7% | 0% | 0% | 0% | 16% | 5% | 0% | 0% | 0% | 0% | 0% | 17% | 0% |
| Cl.O=C(Nc1cccc(-c2nn3ncccc3c2-c2ccnc(Nc3cccnc3)n2)c1)c1c(F)cccc1F [GSK312879] | 45% | 0% | 0% | 0% | 0% | 0% | 0% | 5% | 16% | 0% | 25% | 0% | 0% | 25% | 16% | 0% | 0% | 3% | 11% | 0% |
| Cc1cc(-c2ccc3c(c2)CC[C@@H](N[C@@H](C)c2ccccc2)C3)cnc1N.Cl [GW412617] | 8% | 0% | 16% | 0% | 0% | 0% | 7% | 0% | 17% | 0% | 36% | 18% | 21% | 0% | 9% | 0% | 0% | 12% | 0% | 12% |
| Cl.Oc1ccc(-c2nc(-c3ccccc3)[nH]c2-c2ccncc2)cc1 [SB-428218] | 0% | 0% | 0% | 0% | 0% | 0% | 0% | 33% | 0% | 12% | 0% | 0% | 9% | 0% | 12% | 0% | 0% | 0% | 57% | 0% |
| CS(=O)(=O)c1ccc(-c2c(-c3ncn[nH]3)sc(N3CCOCC3)c2C#N)cc1 | 17% | 0% | 8% | 8% | 16% | 28% | 41% | 42% | 5% | 24% | 0% | 19% | 11% | 14% | 12% | 6% | 0% | 32% | 0% | 0% |
| Nc1nc(-c2nccs2)c(-c2ccnc3ccccc23)s1 [GW693542] | 6% | 2% | 0% | 0% | 0% | 0% | 1% | 8% | 16% | 30% | 39% | 42% | 14% | 12% | 8% | 0% | 0% | 10% | 20% | 16% |
| Fc1cc(Cl)ccc1Nc1ccnc2cc(I)ccc12 [GW551191] | 17% | 0% | 0% | 0% | 0% | 1% | 0% | 10% | 2% | 16% | 18% | 1% | 0% | 0% | 5% | 0% | 0% | 0% | 13% | 1% |
| CN1C(=O)C(Nc2ccc(Cl)c(C(=O)O)c2)=C(c2ccc(Cl)cc2)C1=O [SB-404290] | 91.6% | 31% | 18% | 24% | 18% | 0% | 0% | 35% | 0% | 0% | 77% | 0% | 6% | 0% | 13% | 0% | 0% | 0% | 0% | 5% |
| Cl.NC(=O)c1cccc(Nc2nccc(Nc3ccc(Oc4cccc(Cl)c4)c(Cl)c3)n2)c1 [GW659008] | 0% | 0% | 5% | 0% | 0% | 0% | 27% | 27% | 10% | 10% | 0% | 0% | 6% | 0% | 0% | 3% | 0% | 15% | 18% | 15% |
| Cc1ccc(NC(=O)Nc2cccc(Cl)c2)cc1-c1ccc(C(=O)Nc2ccncc2)cc1 [GSK1398468] | 0% | 0% | 0% | 0% | 1% | 0% | 0% | 12% | 5% | 0% | 11% | 0% | 1% | 22% | 1% | 0% | 1% | 80% | 47% | 0% |
| O=C(Nc1n[nH]c2nc(-c3nccs3)c(Br)cc12)C1CCCC1 [SB-742609] | 0% | 0% | 0% | 0% | 0% | 0% | 5% | 0% | 2% | 12% | 4% | 0% | 0% | 0% | 2% | 0% | 5% | 0% | 13% | 9% |
